According to PubChem BioAssay (Tox21):
“And” between values parts separate entries of the source, which are not always exact repeats. Identical values can stand only once. More than one record can exist for a structure, and the calls need not agree. The source made the active and inactive calls. Where a call stands in place of a potency, no number is given. Unless noted, calls follow the shape of the dose curve; as a rule, active = well fitted curve in the direction sought with a large enough effect in the repeat runs; inconclusive = weak or mixed curves; inactive = no such curve, though single readings can be large; an effect the other way counts as inactive or inconclusive.

Legend:
[1] = qHTS assay to identify small molecule antagonists of the glucocorticoid receptor (GR) signaling pathway - cell viability counter screen (AID 720693); also: nearly all actives have a fitted effect of over 55% in size; also: potency is read from the fitted curve at half-maximal effect
[2] = qHTS assay for identifying genotoxic compounds that show differential cytotoxicity against isogenic chicken DT40 cell lines with known DNA damage response pathways - wild type cell line (AID 743012); also: nearly all actives have a fitted effect of over 60% in size; also: potency is read from the fitted curve at half-maximal effect
Method in brief: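 Cytotoxicity in repair-proficient parental chicken DT40 cells serves as the comparator for Rad54/Ku70- and Rev3-deficient lines. Cells were exposed to compounds for 40 h at 37 C/5% CO2, and ATP-based luminescence (CellTiter-Glo) measured viability.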

[3] = qHTS assay for identifying genotoxic compounds that show differential cytotoxicity against isogenic chicken DT40 cell lines with known DNA damage response pathways - Rad54/Ku70 mutant cell line (AID 743015); also: nearly all actives have a fitted effect of over 60% in size; also: potency is read from the fitted curve at half-maximal effect
[4] = qHTS assay to identify small molecule antagonists of the androgen receptor (AR) signaling pathway - cell viability counter screen (AID 743033; also: nearly all actives have a fitted effect of over 45% in size; also: potency is read from the fitted curve at half-maximal effect)
[5] = qHTS assay to identify small molecule antagonists of the androgen receptor (AR) signaling pathway using the MDA cell line - cell viability counter screen (AID 743041; also: nearly all actives have a fitted effect of over 45% in size; also: potency is read from the fitted curve at half-maximal effect)
Method in brief: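 Compound exposure lasted 16 h at 37C in MDA-kb2 AR-luc cells stimulated with R1881. Protease-based CellTiter-Fluor reagent was applied for the final 30 min and fluorescence measured.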

[6] = qHTS assay to identify small molecule antagonists of the thyroid receptor (TR) signaling pathway - cell viability counter screen (AID 743064); also: nearly all actives have a fitted effect of over 50% in size; also: potency is read from the fitted curve at half-maximal effect
Method in brief: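 In-well cytotoxicity read by CellTiter-Fluor (30 min, 37 C) following 23.5 h exposure of GH3 cells bearing a TRE-luciferase sensor. Compounds were added alongside 1 nM (final) T3 to drive TR transactivation.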

[7] = qHTS assay to identify small molecule antagonists of the thyroid receptor (TR) signaling pathway (AID 743065); also: nearly all actives have a fitted effect of over 55% in size; also: potency is read from the fitted curve at half-maximal effect
Method in brief: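 GH3.TRE-Luc rat pituitary cells (two TREs driving luciferase) were dosed with compound, then stimulated with 1 nM T3 (final) for 23.5 h at 37 C. ONE-Glo luminescence was the read-out, with CellTiter-Fluor fluorescence as the cytotoxicity counter-screen.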

[8] = tested on: thyroid hormone receptor (rat, GH3 cells); assay: qHTS assay to identify small molecule agonists of the thyroid receptor (TR) signaling pathway (AID 743066; calls by dose curve)
[9] = qHTS assay to identify small molecule antagonists of the estrogen receptor alpha (ER-alpha) signaling pathway - cell viability counter screen (AID 743074; calls by dose curve; also: nearly all actives have a fitted effect of over 45% in size; also: potency is read from the fitted curve at half-maximal effect)
[10] = qHTS assay to identify small molecule antagonists of the estrogen receptor alpha (ER-alpha) signaling pathway using the BG1 cell line - cell viability counter screen (AID 743081);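 also: compound given together with 17beta-estradiol as the ER stimulus; nearly all actives have a fitted effect of over 45% in size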; also: potency is read from the fitted curve at half-maximal effect
[11] = biological target: Aromatase (Homo sapiens) (UniProt P11511); assay: qHTS assay to identify aromatase inhibitors (AID 743083); also: nearly all actives have a fitted effect of over 55% in size; also: potency is read from the fitted curve at half-maximal effect
Aromatase (Homo sapiens), sequence (P11511 whole entry, looked up): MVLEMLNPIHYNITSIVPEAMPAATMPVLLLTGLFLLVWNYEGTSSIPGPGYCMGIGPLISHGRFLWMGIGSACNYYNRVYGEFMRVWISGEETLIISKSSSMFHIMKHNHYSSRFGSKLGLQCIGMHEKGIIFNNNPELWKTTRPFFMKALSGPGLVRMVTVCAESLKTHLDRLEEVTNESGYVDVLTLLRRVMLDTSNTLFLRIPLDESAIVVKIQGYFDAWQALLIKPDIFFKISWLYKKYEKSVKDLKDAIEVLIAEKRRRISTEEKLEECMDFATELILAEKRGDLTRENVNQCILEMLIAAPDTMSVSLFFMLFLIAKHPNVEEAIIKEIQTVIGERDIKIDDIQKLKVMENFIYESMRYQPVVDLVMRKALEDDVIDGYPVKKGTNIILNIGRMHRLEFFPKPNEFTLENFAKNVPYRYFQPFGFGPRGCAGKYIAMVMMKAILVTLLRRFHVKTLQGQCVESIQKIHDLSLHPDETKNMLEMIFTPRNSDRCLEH

[12] = biological target: Estrogen receptor (Homo sapiens) (UniProt P03372); assay: qHTS assay to identify small molecule agonists of the estrogen receptor alpha (ER-alpha) signaling pathway (AID 743075; calls by dose curve)
Estrogen receptor (Homo sapiens), sequence (P03372 whole entry, looked up): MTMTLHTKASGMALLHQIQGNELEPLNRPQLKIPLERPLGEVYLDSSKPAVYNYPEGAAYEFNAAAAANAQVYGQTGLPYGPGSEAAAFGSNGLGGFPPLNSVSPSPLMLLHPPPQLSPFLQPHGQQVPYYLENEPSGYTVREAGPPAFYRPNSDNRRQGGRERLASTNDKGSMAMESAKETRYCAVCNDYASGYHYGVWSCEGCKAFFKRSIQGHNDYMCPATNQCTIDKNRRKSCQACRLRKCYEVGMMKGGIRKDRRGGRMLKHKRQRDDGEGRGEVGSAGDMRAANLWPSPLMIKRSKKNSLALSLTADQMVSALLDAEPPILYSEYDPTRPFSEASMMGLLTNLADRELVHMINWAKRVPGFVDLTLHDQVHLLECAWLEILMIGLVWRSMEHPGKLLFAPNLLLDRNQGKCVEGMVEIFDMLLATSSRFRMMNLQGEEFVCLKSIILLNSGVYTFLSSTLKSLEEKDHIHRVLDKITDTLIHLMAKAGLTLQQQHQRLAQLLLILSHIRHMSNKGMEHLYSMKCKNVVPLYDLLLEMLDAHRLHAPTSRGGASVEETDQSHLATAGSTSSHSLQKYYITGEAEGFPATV

[13] = biological target: Estrogen receptor (Homo sapiens) (UniProt P03372); assay: qHTS assay to identify small molecule agonists of the estrogen receptor alpha (ER-alpha) signaling pathway using the BG1 cell line (AID 743079); conditions: BG1Luc4E2 cells, ERE-luciferase agonist, 22 h; activation: at 70.3 µM (top of the series) unless noted; also: nearly all actives have a fitted effect of over 20% in size; also: potency is read from the fitted curve at half-maximal effect
[14] = qHTS assay to identify small molecule antagonists of the estrogen receptor alpha (ER-alpha) signaling pathway using the BG1 cell line (AID 743080; calls by dose curve;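 also: BG1 cells stimulated with 17beta-estradiol alongside compound; nearly all actives have a fitted effect of over 25% in size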; also: potency is read from the fitted curve at half-maximal effect)
Method in brief: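 Endogenous full-length ER-alpha in BG1-Luc-4E2 cells drives a stably integrated 4×ERE luciferase gene; compounds were tested against 17beta-estradiol over 21.5 h, with luminescence and multiplexed viability fluorescence recorded.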

[15] = biological target: Androgen receptor (Homo sapiens) (UniProt P10275); assay: qHTS assay to identify small molecule antagonists of the androgen receptor (AR) signaling pathway (AID 743035; active = well fitted inhibition curve with a large enough effect in the signal ratio in the repeat runs, not every such curve was filed as active; inconclusive = weak or mixed curves, or effect the other way; inactive = no such curve, though single readings can be large or run the other way; the % refers to the signal ratio; also: potency is read from the fitted curve at half-maximal effect)
Androgen receptor (Homo sapiens), sequence (P10275 whole entry, looked up): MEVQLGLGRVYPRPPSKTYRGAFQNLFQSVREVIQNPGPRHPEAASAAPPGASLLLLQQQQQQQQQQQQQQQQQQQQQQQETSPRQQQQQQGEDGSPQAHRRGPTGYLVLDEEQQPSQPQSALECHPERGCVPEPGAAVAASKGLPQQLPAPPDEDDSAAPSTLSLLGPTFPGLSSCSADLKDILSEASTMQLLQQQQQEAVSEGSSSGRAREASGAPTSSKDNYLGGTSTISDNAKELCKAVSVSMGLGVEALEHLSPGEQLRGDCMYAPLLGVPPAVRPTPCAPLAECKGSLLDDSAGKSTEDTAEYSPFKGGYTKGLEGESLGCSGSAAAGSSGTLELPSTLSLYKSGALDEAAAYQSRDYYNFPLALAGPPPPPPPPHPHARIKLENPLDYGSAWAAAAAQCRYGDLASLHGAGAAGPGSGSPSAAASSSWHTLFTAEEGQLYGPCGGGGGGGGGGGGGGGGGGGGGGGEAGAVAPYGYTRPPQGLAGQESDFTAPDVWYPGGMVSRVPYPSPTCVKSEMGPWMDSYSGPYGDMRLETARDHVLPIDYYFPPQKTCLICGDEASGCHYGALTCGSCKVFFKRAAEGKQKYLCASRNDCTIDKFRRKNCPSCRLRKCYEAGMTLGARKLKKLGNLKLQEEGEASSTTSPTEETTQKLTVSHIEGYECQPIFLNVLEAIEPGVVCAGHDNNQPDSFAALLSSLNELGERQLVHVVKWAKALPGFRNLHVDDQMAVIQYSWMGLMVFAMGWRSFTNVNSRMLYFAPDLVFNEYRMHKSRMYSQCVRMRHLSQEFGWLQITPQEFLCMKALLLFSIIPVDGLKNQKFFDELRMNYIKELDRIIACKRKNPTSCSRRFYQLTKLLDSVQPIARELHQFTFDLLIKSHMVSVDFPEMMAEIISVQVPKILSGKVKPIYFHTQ
Method in brief: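 Steps: seed AR-UAS-bla GripTite HEK293 cells, incubate 4 h at 37C; pin in test compound, then add agonist R1881; incubate 16 h at 37C; add LiveBLAzer B/G FRET substrate, 2 h at room temperature; read fluorescence.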

[16] = biological target: Androgen receptor (Homo sapiens) (UniProt P10275); assay: qHTS assay to identify small molecule agonists of the androgen receptor (AR) signaling pathway (AID 743036; active = well fitted activation curve with a large enough effect in the signal ratio in the repeat runs, with a control signal flat, not every such curve was filed as active; inconclusive = weak or mixed curves, or effect the other way; inactive = no such curve, though single readings can be large or run the other way; the % refers to the signal ratio)
Method in brief: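 Activation was read as beta-lactamase FRET signal from LiveBLAzer B/G substrate, added for 2 h at room temperature. Before that, GeneBLAzer AR-UAS-bla GripTite (HEK293) cells had 16 h compound exposure at 37C.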

[17] = biological target: Androgen receptor (Homo sapiens) (UniProt P10275); assay: qHTS assay to identify small molecule agonists of the androgen receptor (AR) signaling pathway using the MDA cell line (AID 743040; also: nearly all actives have a fitted effect of over 20% in size); conditions: MDA-kb2 AR-luc cells, MMTV luciferase, 16 h; at 70.3 µM (top of the series); stronger effect = higher value
Method in brief: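 Testing was done with the MDA-kb2 AR-luc line, a human breast carcinoma stably transfected with MMTV-luciferase containing AR and GR response elements. Cells were exposed 16 h at 37C before ONE-Glo luminescence detection.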

[18] = biological target: Androgen receptor (Homo sapiens) (UniProt P10275); assay: qHTS assay to identify small molecule antagonists of the androgen receptor (AR) signaling pathway using the MDA cell line (AID 743042; also: potency is read from the fitted curve at half-maximal effect; nearly all actives have a fitted effect of over 55% in size)
Method in brief: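 MDA-kb2 breast carcinoma cells carrying MMTV-luciferase (AR/GR responsive) were co-treated with compounds and the agonist R1881 for 16 h at 37C. Inhibition read as ONE-Glo luminescence; CellTiter-Fluor fluorescence measured in parallel for cytotoxicity.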

[19] = biological target: Estrogen receptor (Homo sapiens) (UniProt P03372); assay: qHTS assay to identify small molecule antagonists of the estrogen receptor alpha (ER-alpha) signaling pathway (AID 743069; active = well fitted curve in the direction sought with a large enough effect in the signal ratio in the repeat runs, not every such curve was filed as active; inconclusive = weak or mixed curves, or effect the other way; inactive = no such curve, though single readings can be large or run the other way; the % refers to the signal ratio; also: potency is read from the fitted curve at half-maximal effect)
Method in brief: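 In this cell-based reporter format, GripTite HEK293 cells harbouring ER-alpha-UAS-bla were grown overnight with 2% charcoal-stripped FBS, dosed with DMSO-dissolved compounds, then challenged with 17beta-estradiol. After 18 hr at 37C, beta-lactamase activity was detected by FRET fluorescence.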

[20] = qHTS assay for identifying genotoxic compounds that show differential cytotoxicity against isogenic chicken DT40 cell lines with known DNA damage response pathways - Rev3 mutant cell line (AID 743014); also: nearly all actives have a fitted effect of over 55% in size; also: potency is read from the fitted curve at half-maximal effect

Row | Structure (SMILES) | Potency [1] | Potency [2] | Potency [3] | Potency [4] | Potency [5] | Potency [6] | Potency [7] | Potency [8] | Potency [9] | Potency [10] | Potency [11] | Potency [12] | Potency [13] | Potency [14] | Potency [15] | Potency [16] | activity change [17] | Potency [18] | Potency [19] | Potency [20]
1 | CCCCCCCC[N+](C)(CCCCCCCC)CCCCCCCC | 13.8 µM (active) and 5.5 µM (active) and 11 µM (active) | 768 nM (active) and 433 nM (active) and 306 nM (active) | 610 nM (active) and 273 nM (active) and 386 nM (active) | 3.46 µM (active) and 872 nM (active) and 3.47 µM (active) | 17.2 µM (active) and 2.73 µM (active) and 15.4 µM (active) | inactive and 2.44 µM (active) and 6.11 µM (active) | 1.37 µM (active) and 2.73 µM (active) | inactive | 7.75 µM (active) and 27.6 µM (active) and 8.71 µM (active) | inactive and 13.7 µM (active) and 27.3 µM (active) | 15.3 µM (active) and 3.44 µM (active) and 15.4 µM (active) | – | – | – | – | – | – | – | – | –
2 | O=C1Nc2ccc(Cl)cc2C(c2ccccc2)=NC1O (stereo not drawn) | inactive | – | – | inactive | inactive | inactive | 54.9 µM (active) | inactive | inactive | inactive | inactive | – | – | – | – | – | – | – | – | –
3 | NN=C(N)N | inactive | inactive | inactive | inactive | inactive | inactive | inactive | inactive | inactive | inactive | inactive | – | – | – | – | – | – | – | – | –
4 | Nc1ccc2ccccc2c1 | inactive | inactive | inactive | inactive | inactive | inactive | inactive | inactive | – | inactive | inactive | inactive | inactive | – | – | – | – | – | – | –
5 | CNC(=S)S | inactive | inactive | inactive | inactive | inactive | inactive | – | – | inactive | inactive | inactive | inactive | inactive | inactive | – | – | – | – | – | –
6 | CCOP(=S)(OCC)SCSC(C)(C)C | inactive | inactive | inactive | inactive | inactive | inactive | inactive | inactive | inactive | inactive | inactive | inactive | inactive | inactive | – | – | – | – | – | –
7 | COP(=S)(OC)Oc1ccc(Sc2ccc(OP(=S)(OC)OC)cc2)cc1 | inactive | 29.8 µM (active) and 68.6 µM (active) | – | – | inactive | inactive | inactive | inactive | inactive | inactive | inactive | inactive | – | 29.8 µM (active) | 54.9 µM (active) | inactive | -9.3% (inactive) and -9.83% (inactive) | 61.1 µM (active) | 21.9 µM [inconclusive] (active) | –
8 | N#CC(c1ccccc1)c1ccccc1 | inactive | inactive | inactive | inactive | inactive | inactive | inactive | inactive | inactive | inactive | inactive | – | – | – | – | – | – | – | – | –
9 | CCOP(=O)(O)OCC (tested in a mixture with another compound) | 17.2 µM (active) | inactive and 96.1 nM (active) | inactive and 96.1 nM (active) | inactive and 17.2 µM (active) | – | inactive and 7.63 µM (active) | – | inactive | inactive and 27.3 µM (active) | inactive and 54 µM (active) | – | – | – | – | – | – | – | – | – | –
10 | COc1ccc(CO)cc1 | inactive | inactive | inactive | inactive | inactive | inactive | inactive | inactive | inactive | inactive | inactive | – | – | – | – | – | – | – | – | –
11 | ClCc1ccccn1 | inactive | inactive | inactive | inactive | inactive | inactive | inactive | inactive | – | inactive | inactive | inactive | inactive | inactive | – | – | – | – | – | –
12 | CSc1nc(NC(C)C)nc(NC(C)C)n1 | inactive | inactive | – | inactive | inactive | inactive | inactive | inactive | inactive | inactive | inactive | inactive | inactive | inactive | – | – | – | – | – | –
13 | CC(C)(O)C(=O)Nc1ccc([N+](=O)[O-])c(C(F)(F)F)c1 | inactive | 55.6 µM (active) and 5.62 µM (active) | 19.7 µM (active) and 5.01 µM (active) | – | – | inactive | 62.4 µM (active) | inactive | inactive | – | inactive | inactive | – | 55.6 µM (active) | – | – | – | – | – | –
14 | Clc1ccccc1-c1nnc(-c2ccccc2Cl)nn1 | inactive | inactive | inactive | inactive | inactive | inactive | inactive | inactive | inactive | inactive | inactive | inactive | 27.1 µM (active) and 43.1 µM (active) | – | – | – | – | – | – | –
15 | Cc1cccc(N=Nc2ccc(N(C)C)cc2)c1 | inactive | – | inactive and 27.3 µM (active) | inactive | inactive | inactive | inactive | inactive | inactive | 31.2 µM (active) and 27.3 µM (active) | inactive | inactive | 139 nM (active) and 864 nM (active) | – | – | – | – | – | inactive | inactive and 27.3 µM (active)
